DT40 TDP1 no CPT – qHTS for Inhibitors of human tyrosyl-DNA phosphodiesterase 1 (TDP1): qHTS in cells in absence of CPT | actives 15% (n = 420,000) | DT40 Tdp1-/- hTDP1 cells, no CPT, ATP luminescence, 48 h | Potency, µM (doses to about 46.2 µM), for inactives: at the top dose activity change, negative = growth inhibition, hits mostly inhibitors | AID 686978, 2013; further: potency means the concentration at half of the fitted maximal effect; nearly all actives have a fitted effect of over 55% in size
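Luminescent ATP content (CellTiter-Glo) served as the growth readout. Knockout chicken DT40 cells expressing human TDP1 were exposed to compounds without camptothecin for a minimum 48 hr at 37 °C.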
HT1080NT lethal – kills 2HG-producing HT-1080-NT fibrosarcoma cells; HT-1080-NT fibrosarcoma viability, CellTiter-Glo ATP luminescence, 48 h; Potency, µM (series often up to 46.1 µM), inactives show top-dose activity, negative = less viability, usual class: cytotoxic; actives 1.6% (n = 360,000);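 further: NT is the 2HG producing partner of a matched IDH1 knockdown line; potency means the concentration at half of the fitted maximal effect; 0% = DMSO-treated cells and -100% = media-only wells without cells; nearly all actives have a fitted effect of over 55% in size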
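Read-out is CellTiter-Glo luminescence after 10 minutes at room temperature, following 48 hours' compound treatment of HT-1080-NT cells (750 cells/well, RPMI, 5% FBS, 37 degrees C).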
12-LOX inh – ALOX12 (human) lipoxygenase inhibition | purified 12hLO, xylenol orange hydroperoxide absorbance | Potency, µM (top dose mostly 108 µM), without a hit: top-dose activity change, negative = inhibition, hits mostly inhibitors | actives 1.1% (n = 580,000) | P18054; further: potency means the concentration at half of the fitted maximal effect
Target sequence (P18054 whole entry, looked up): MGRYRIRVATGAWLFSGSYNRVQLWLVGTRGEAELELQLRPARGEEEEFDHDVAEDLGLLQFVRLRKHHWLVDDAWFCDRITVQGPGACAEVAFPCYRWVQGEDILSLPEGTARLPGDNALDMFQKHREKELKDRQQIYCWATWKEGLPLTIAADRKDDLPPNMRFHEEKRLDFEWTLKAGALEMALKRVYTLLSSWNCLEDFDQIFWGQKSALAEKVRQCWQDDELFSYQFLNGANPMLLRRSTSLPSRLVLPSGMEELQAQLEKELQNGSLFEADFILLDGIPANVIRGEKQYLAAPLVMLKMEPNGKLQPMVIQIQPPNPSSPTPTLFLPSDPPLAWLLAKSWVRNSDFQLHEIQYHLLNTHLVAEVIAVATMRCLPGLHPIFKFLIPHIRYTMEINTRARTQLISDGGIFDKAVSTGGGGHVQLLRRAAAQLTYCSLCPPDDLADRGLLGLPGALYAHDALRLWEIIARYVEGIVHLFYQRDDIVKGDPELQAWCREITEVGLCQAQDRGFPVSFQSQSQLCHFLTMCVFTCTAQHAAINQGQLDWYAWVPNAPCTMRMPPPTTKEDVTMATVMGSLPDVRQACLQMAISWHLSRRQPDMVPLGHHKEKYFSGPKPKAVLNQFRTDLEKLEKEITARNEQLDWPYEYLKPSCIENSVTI
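Purified human 12hLO at 150 nM in 25 mM Hepes, 0.01% Triton X-100, pH 7.0, preincubated 15 min at room temperature with compound. Reaction started with 40 uM arachidonic acid, 30 min at room temperature. Hydroperoxide measured by Fe-xylenol orange, 573/405 nm absorbance ratio.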
IL-1B inflam inh – inflammasome signaling inhibition, IL-1 beta readout; THP-1 LPS/ATP IL-1B secretion, AlphaLISA, 16 h; active compounds read low; activity change, % at 57.5 µM; actives 4.7% (n = 360,000); in the data active means activity change below about -50%; inconclusive means mostly about -30% to -49%
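THP-1 cells pretreated 1 hr with compounds (up to 57.5 uM final), then stimulated with LPS (250 ng/mL final) plus ATP (1.25 mM final); secreted IL-1B measured by AlphaLISA after 16 hr, decreased signal indicating inhibition.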
DT40 TDP1 CPT – growth inhibition of DT40 Tdp1-/-;hTDP1 cells with camptothecin (screen for TDP1 inhibitors); Potency, µM (top dose mostly 46.2 µM), for the others: at the highest dose activity change, negative = growth inhibition, most hits filed as inhibitors; actives 12% (n = 420,000); chicken DT40 Tdp1-/-;hTDP1 cells + 20 nM CPT, ATP luminescence, 48 h; further: potency means the concentration at half of the fitted maximal effect; nearly all actives have a fitted effect of over 55% in size
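Chicken DT40 Tdp1-/- cells complemented with human TDP1, 400 cells/well, exposed to compounds plus 20 nM camptothecin for at least 48 h at 37 C; viability read as ATP content by CellTiter-Glo luminescence.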
HT1080 IDH1KD tx – toxicity to HT-1080 IDH1 knockdown cells (counter line). HT-1080 IDH1 knockdown viability, ATP luminescence, 48 h. Potency, µM (highest dose often 46.1 µM), for inactives: at the highest dose activity, negative = toxicity, actives largely listed as cytotoxic. actives 2% (n = 360,000);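 further: potency means the concentration at half of the fitted maximal effect; 0% = DMSO wells and -100% = cell-free medium wells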
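CellTiter-Glo luminescence after 48 h compound exposure at 37 degrees C of IDH1-knockdown HT-1080 cells in 5% FBS RPMI. %Activity scaled between DMSO wells and cell-free media wells, with curves fitted and assigned curve classes.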
* hit, by the source's call; ? = inconclusive; · = not tested or not shown; [ ] = another dose, or the depositor's remark. Only a selection was taken, and hits are over-represented in it overall. Unless noted, the call rests on the fitted dose curve; in most records, active means well fitted curve in the direction sought with a large enough effect; inconclusive means small, poorly fitted or top-dose-only effect, or another doubt; inactive means no such curve, though single readings can be large; an effect the other way counts as inactive or inconclusive. Unless noted, on the % scale 0 is the no-effect control and ±100 the full control effect.

SMILES	DT40 TDP1 no CPT	HT1080NT lethal	12-LOX inh	IL-1B inflam inh	DT40 TDP1 CPT	HT1080 IDH1KD tx
CCOc1ccc(NC(=S)NCc2ccco2)cc1	-2%	7%	?	-3	3%	11%
O=C(N/N=C/c1ccc(C(F)(F)F)cc1)c1ccc(O)cc1	?	0%	-7%	?	?	?
Cc1nn(C)c2c1c(C(F)(F)F)cc(=O)n2C(C)C(=O)NCCC(C)C (stereo unspecified)	?	·	-2%	·	16µM*	·
CN(C)CCCn1c(=O)n(CCc2ccccc2)c(=O)c2c3c(sc21)CCCCC3	23µM*	5%	137%	?	?	0%
CCc1nc(-c2c3n(c(=O)n(CC(=O)Nc4ccccc4OC)c2=O)CCCC3)no1	·	·	5%	·	·	·
COc1cc(C2CC(=O)N3CN(c4cccc(Cl)c4)CSC3=C2C#N)ccc1O (stereo unspecified)	·	·	18µM*	·	·	·
CC(=O)Nc1ccc(-c2csc(NC3CC3)n2)c(F)c1	·	·	14µM*	·	·	·
N#Cc1nc(N(c2ccccc2)c2ccccc2)nc(-n2cccc2)n1	3.5µM*	·	·	·	7.1µM*	·
O=C(Nc1ccc2c(c1)OCO2)c1ccc(NC2CC2)c([N+](=O)[O-])c1	21µM*	?	4%	-5	21µM*	-24%
Cc1ccc(S(=O)(=O)NC(=O)C2(C)CCN2C(=O)Cc2ccc(-c3ccccc3)cc2)cc1 (stereo unspecified)	2%	-8%	?	7	12%	3%
Cc1noc(C)c1-c1ccc(C(=O)NCCc2ccccc2)c2occc12	?	-17%	-1%	4	?	6%
O=C1CC2CCN(Cc3coc(-c4ccccc4)n3)CC2CCN1 (stereo unspecified)	·	·	-1%[6.33 µM]	·	·	·
O=C(Nc1cccc2[nH]ncc12)c1ccc(F)cc1	7.3µM*	4%	0%	6	?	1%

Screening results from PubChem.
